What all share (assay): NCI-60 one-dose screen, 48 h (100 = growth as untreated, 0 = no growth, -100 = all killed)
Details in all cases: 10 µM unless noted

The subject of test [1] is HCT-15 colon.
For test [2], the system named is HT29 colon.
In test [3] the test system is SNB-75 CNS.
In test [4] the test system is SNB-19 CNS.
Test [5] concerns U251 CNS.
Test [6] deals with PC-3 prostate.
For test [7], the system named is SK-MEL-5 melanoma.
Test [8] has as its system UACC-62 melanoma.
Test [9] deals with LOX IMVI melanoma.
In test [10] the test system is SK-MEL-28 melanoma.
The subject of test [11] is EKVX NSCLC.
Test [12] has as its system SN12C renal.
The subject of test [13] is UO-31 renal.
Test [14] concerns TK-10 renal.
Test [15] relates to ACHN renal.
Test [16] relates to CAKI-1 renal.
The subject of test [17] is A498 renal.
In test [18] the test system is CCRF-CEM leukemia.
Test [19] deals with MOLT-4 leukemia.
Test [20] concerns SK-MEL-2 melanoma.

SMILES strings stand for the structures. Compounds without any hit were thinned out: in the full panel of roughly 83,000, 20% have a hit.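 Assay: single dose, 48 h. Readout: percent growth (0 = no net growth; negative = cell death). Active: <10.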 Unmarked numbers belong to inactive results. Activity calls are given as the source filed them.

For the compound `O=C(c1ccc(Cl)cc1Cl)N1c2ccccc2Sc2ccccc21`, the growth in test [1] was 29.6%; in [2], 47.5%; in test [3], 59.6%; in test [4], 57.3%; in [5], 33.1%; in [6] it was 44%. Also, the growth in test [7] is 34.6%; in test [8], 43.1%; in test [9] it was 23.9%; in test [10] it was 65.4%; in test [11], 75.7%; in test [12] it was 66.9%. Besides, the growth was 65.3% in [13]; 73.3% in test [14]; 60.7% in [15]; 50.5% in test [16]; 68.9% in test [17]; 57.2% in test [18]. In test [19], the growth was 26.4%.

Regarding `CCN1C(=S)N(CC)C2C1NC(=S)N2/N=C/C=C/c1ccccc1OC` (configuration not stated), the growth was 14.9% in test [1]; 2.78% (active) in test [2]; -5.85% (active) in [3]; 26.5% in [4]; 13.1% in test [5]; 33% in test [6]. In addition, the growth in test [7] is 17.3%; in test [8] it was 23.5%; in [9], 19%; in test [10], 54.5%; in [20] it was 46.7%; in test [11] it was 49.3%. For the same compound, the growth is 28.5% in test [12]; 43.5% in [13]; 71.4% in [14]; 34.1% in test [16]; 16.3% in test [17]; 12.2% in test [18]. Besides, the growth in [19] was 17.7%.

Turning to `C#Cc1cccc(Nc2nc3ccc([N+](=O)[O-])cc3nc2Nc2cccc(C#C)c2)c1`, the growth in test [1] is -69.4% (active); in test [2] it was -75.9% (active); in test [3], -91.9% (active); in test [4], -19.2% (active); in [5] it was -91.1% (active); in test [6] it was -41.9% (active). In addition, the growth is -88.9% (active) in [7]; -39.3% (active) in [8]; -93.2% (active) in test [9]; -69.4% (active) in [10]; -53.8% (active) in test [20]; -12% (active) in test [11]. In addition, the growth in test [13] was -84.1% (active); in test [14], -34.4% (active); in test [15], -1.34% (active); in test [16], -25.8% (active); in test [17], -20.3% (active); in [18] it was -33.9% (active). Besides, the growth in test [19] is -47.5% (active).

Consider `CCN(CC)c1ccc(/C=N\NC(=O)c2cccc(Nc3ccnc(C(F)(F)F)c3)c2)c(O)c1`, for which the growth in test [1] was 28.7%; in [2], 11.7%; in test [3], 34.7%; in test [4], 15.9%; in test [5], 13.1%; in test [6], 18.9%. Further, the growth was -52.2% (active) in [7]; -12.2% (active) in test [8]; -6.15% (active) in test [9]; 64.8% in test [10]; 26.6% in test [11]; 18.2% in test [12]. Further, the growth is 7.3% (active) in test [13]; 42.8% in test [14]; 12.1% in test [15]; 55.6% in [16]; 53% in test [17]; 15.7% in test [18]. For the same compound, the growth in test [19] was 77.5%.

Regarding `O=C1/C(=C/c2ccc(C(F)(F)F)cc2)COc2ccc(O)cc21`, the growth in [1] was 40.6%; in [2] it was 44.2%; in test [3] it was 81.1%; in [4], 85.3%; in test [5], 52.3%; in [6] it was 70.3%. Also, the growth in [7] is 97.4%; in test [8], 80.2%; in test [9], 2.9% (active); in test [10], 100%; in test [20], 99.7%; in test [11], 96.3%. In addition, the growth in test [13] is 44.8%; in test [14], 99.2%; in test [15] it was 91.3%; in test [16], 71.9%; in test [17], 109%; in test [18], 3.29% (active). Moreover, the growth in [19] is 4.15% (active).

For the compound `COc1ccc(Cc2nnc(Nc3nc4ccccc4s3)s2)cc1`, the growth in test [1] is 92.4%; in test [2], 110%; in test [3] it was 92.2%; in test [4] it was 94.2%; in [5], 98.2%; in test [6], 108%. In addition, the growth in test [7] is 96.5%; in [8], 89.6%; in [9], 96.4%; in [10], 92.3%; in test [20], 107%; in test [11], 96.1%. In addition, the growth in [12] is 94.2%; in [13] it was 81.2%; in test [14], 103%; in [16] it was 96.1%; in test [17] it was 97.8%; in test [18], 97.7%. The growth in test [19] was 105%.

Regarding `COc1cc(-c2nc(NC(C)=O)sc2-c2ccnc(NCCNS(=O)(=O)c3ccccc3)n2)ccc1Cl`, the growth in [1] was 31.7%; in test [2] it was 3.97% (active); in [3], 15.7%; in test [4], 53.9%; in test [5], 31.5%; in [6], 16.3%. In addition, the growth was 1.64% (active) in test [7]; 23% in [8]; 32.1% in [9]; 35.6% in test [10]; -12.6% (active) in test [20]; 45.4% in test [11]. The growth in [13] was 63.3%; in test [14], 39.5%; in [15] it was 44%; in test [16] it was 57.9%; in test [17] it was 27.1%; in test [18] it was 13%. Further, the growth in test [19] is 15.5%.

Regarding `CCCCCCC(CCCC)COC(=O)c1ccc(Cl)cc1` (configuration not stated), the growth in test [1] is 107%; in test [2], 121%; in [3], 95%; in [4], 109%; in test [5] it was 113%; in test [6], 96.5%. For the same compound, the growth is 96.5% in test [7]; 98.7% in test [8]; 103% in test [9]; 112% in [10]; 109% in [20]; 112% in test [11]. Also, the growth in test [13] was 98%; in test [14] it was 110%; in test [15], 110%; in test [16], 100%; in test [17], 93.9%; in test [18] it was 105%. Besides, the growth in test [19] was 98.8%.
